# ALDH1A1 block: inhibitors of human aldehyde dehydrogenase 1A1. P00352. Purified ALDH1A1, NADH fluorescence, propionaldehyde substrate. Potency, µM (series often up to 75.3 µM), usual class: inhibitors. 7.3% of 220,000 active. AID 1030
# 12-hLO inh: 12-hLO (ALOX12) enzyme inhibition; P18054; purified 12-hLO, xylenol orange hydroperoxide absorbance; Potency, µM (series often up to 57.1 µM), usual class: inhibitors; 0.12% of 150,000 active; AID 1452; active = well fitted inhibition curve with a large enough effect; inconclusive = small, poorly fitted or top-dose-only effect; also: nearly all actives have a fitted effect of over 55% in size
#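 Hydroperoxide output read as Fe(III)-xylenol orange absorbance, 573-to-405 nm ratio, after 30 min reaction with 40 uM arachidonic acid. Enzyme: 150 nM purified human 12hLO, 15 min compound preincubation; 25 mM Hepes pH 7.0, room temperature.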
# HPGD block: blocks human HPGD enzyme activity; Potency, µM, hits mostly inhibitors; purified HPGD, NADH fluorescence kinetic, PGE2 substrate; AID 894; P15428; 4.3% of 150,000 active
# Target sequence (P15428 whole entry, looked up): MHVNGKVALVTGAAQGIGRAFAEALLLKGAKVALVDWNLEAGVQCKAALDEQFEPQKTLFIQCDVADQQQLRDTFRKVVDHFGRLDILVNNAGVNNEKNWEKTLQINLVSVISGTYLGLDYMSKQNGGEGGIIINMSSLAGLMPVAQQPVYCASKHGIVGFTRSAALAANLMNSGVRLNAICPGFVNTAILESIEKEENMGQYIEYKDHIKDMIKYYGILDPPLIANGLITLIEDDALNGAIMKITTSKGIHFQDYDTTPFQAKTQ
#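 20 nM HPGD preincubated 15 min at room temperature with compound in 50 mM Tris-HCl pH 8, 0.01% Tween 20. Started with 1 mM NAD+ and 30 uM prostaglandin E2; NADH fluorescence (360/450 nm) read 5 times over 30-s intervals, last minus first.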
# Lamin A splicing: modulators of lamin A splicing; Potency, µM (top dose mostly 46.1 µM), hits mostly inhibitors; HeLa LMNA splicing GFP/RFP minigene ratio, 48 h; 0.01% of 200,000 active; AID 1487; active = well fitted inhibition curve with a large enough effect in the signal ratio, with a control signal flat, not every such curve was filed as active; inconclusive = small, poorly fitted or top-dose-only effect, or effect the other way, or a change in a side signal; the % refers to the signal ratio
#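 S3 HeLa stable clones carrying a lamin A-EGFP splicing minigene plus DsRed2 were seeded at 600 cells/well in Opti-MEM with 2% FBS, pin-dosed and incubated 48 h at 37°C. Acumen cytometry (488 nm) gave the GFP/RFP total-intensity ratio.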
# PNC inhibitor: inhibitors of perinucleolar compartment assembly. activity change (PNC), negative = inhibition, % at 10 µM. PC3M PTB-GFP, PNC prevalence imaging, 16 h; hits give low values. 3.1% of 140,000 active;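 active = readout at or below -70, meaning at least 70% loss of cells showing the perinucleolar compartment, a nuclear body marking cancer cells; inconclusive = readout between -30 and a set limit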
#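 PC3M cells stably expressing PTB-GFP, 750–1000 cells/well, treated 16 h at 37 °C with compound (23 nl of library stock), in duplicate. After paraformaldehyde fixation and Hoechst stain, imaged at 20x; PNC prevalence scored by image analysis.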
# A number is an active result; - = inactive; ? = inconclusive; . = not tested or not shown; ! = a repeat was not active; [ ] = remark or other dose. Compounds with a hit are over-represented: about 10% of the library has one in this group of screens. Unless noted, calls follow the shape of the dose curve; as a rule, active = well fitted inhibition curve with a large enough effect (not every such curve was filed as active); inconclusive = small, poorly fitted or top-dose-only effect, or another doubt; inactive = no such curve, though single readings can be large or run the other way.
SMILES,ALDH1A1 block,12-hLO inh,HPGD block,Lamin A splicing,PNC inhibitor
CCOCCn1c(-c2ccc(OC)cc2)nc2ccccc21,-,-,-,-,-106
Cc1cc(C)cc(N2CCn3c2nc2c3c(=O)n(Cc3c(F)cccc3Cl)c(=O)n2C)c1,.,.,.,-,.
CCOC(=O)CSc1nc2c(c(=O)[nH]c(=O)n2C)n1CCc1ccccc1,?,-,-,-,?
COCC(=O)N1CCC2(CC1)CN(C(=O)Nc1cccc(C#N)c1)C2,-,-,-,.,.
c1ccc(COC2CCCN(Cc3nc(Cc4ccccc4)no3)C2)cc1 (stereo unspecified),14µM,.,.,?,.
COc1cc(-c2nc(S(=O)(=O)c3ccc(Cl)cc3)c(N3CCOCC3)o2)cc(OC)c1OC,1µM,-,-,-,-
O=C(CCn1nnc2ccccc21)Nc1nnc(COc2ccccc2F)s1,-,-,-,-,-
COc1cccc([C@@H]2Oc3ccc(Br)cc3C(=O)[C@H]2OC(=O)Nc2cc(OC)c(OC)c(OC)c2)c1,-,.,-,.,.
CNc1nc(-c2ccc3c(c2)CCN3C(=O)c2ccccc2F)c(C)s1,11µM,.,.,.,.
COc1cc(OC)c(NS(=O)(=O)c2c(C(=O)N3CCC(C)CC3)c(C)n(C)c2C)cc1Cl,.,.,.,-,.
CCOc1ccccc1CNC(=O)c1c(C)oc2ncnc(N3CCOCC3)c12,.,.,.,-,.
CCCCCCCC#Cc1ccccc1/C=N/S(=O)c1ccc(C)cc1 (stereo unspecified),20µM!,?,13µM,?,-
O=C(NCCCN1CCOCC1)c1ccc2c(=O)n(CCc3ccccc3)c(=O)[nH]c2c1,?,-,-,-,-94.8
O=C(CCC(=O)N1CC2CCCN2c2ccccc21)NCc1ccccc1F (stereo unspecified),.,.,.,-,.
Cc1ccc(-c2nsc(SCC(=O)NCC3CCCO3)n2)cc1 (stereo unspecified),-,.,.,?,.
COc1cccc(-c2nccc(NCc3cccc(C)c3)n2)c1,-,-,-,-,.
O=C(C1CCC(CNc2c(N3CCCCC3)c(=O)c2=O)CC1)N1CCCCC1 (stereo unspecified),-,-,0.4µM,-,-
CC(NC(=O)C1CCCN(S(=O)(=O)c2cnc[nH]2)C1)c1ccccc1 (stereo unspecified),-,?,-,-,-81
COC(=O)[C@@H]1CC[C@H](C)[C@@H](c2ccc(C)cc2)N1C(=O)c1ccc(/C=N\OCC[C@@H]2C=C[C@H](OC(C)=O)[C@H](COC(C)=O)O2)cc1,-[13.5 µM],.,.,.,.
O=S(=O)(NCCc1csc2nc(-c3ccc(Cl)cc3)nn12)c1ccc(Oc2ccccc2)cc1,.,.,.,-,.
Cc1nc2nc(Cc3ccccc3)nn2c(C)c1Cl,14µM,-,-,-,-
CC1CCN(C2CC(=O)N(c3ccccc3)C2=O)CC1 (stereo unspecified),28µM,.,.,-,.
Nc1cc(S(N)(=O)=O)ccc1SSc1ccc(S(N)(=O)=O)cc1N,2µM,-[11.4 µM],5µM,.,.
CCCOC(=S)Nc1ccccc1,-,-,22µM,-,-
COc1ccc(/C=N/NC2=NCCCCC2)cc1,?,-,13µM,-,-
SMILES,ALDH1A1 block,12-hLO inh,HPGD block,Lamin A splicing,PNC inhibitor
O=C(NCc1ccco1)c1cc(-c2ccccc2)on1,-,-,-,-,-
CCC[C@H](Sc1nc(N)nc2nc[nH]c12)C(=O)O,-[13.5 µM],-[11.4 µM],-,.,.
O=C(C1CCC(CNc2c(N3CCCCC3)c(=O)c2=O)CC1)N1CCc2ccccc2C1 (stereo unspecified),-,-,0.56µM,-,-
Cn1c(NC(=S)Nc2ccccc2)nc2ccccc21,-,-,-,-,-
CCC[C@H]1C[C@H](C(=O)N[C@H]([C@@H]2O[C@H](SC)[C@@H](O)[C@H](O)[C@@H]2O)[C@H](C)O)N(C)C1,-,-,-,?,.
COc1ccc(NC(=O)CSc2ccccn2)cc1,-,-,25µM,-,-
Cc1ccccc1C(=O)N1CCN(c2ccc([N+](=O)[O-])c(NCc3cccnc3)c2)CC1,16µM,-,-,?,-
Cc1cc(C(=O)CCl)c(C)n1CCc1ccc(Cl)cc1,0.18µM,.,.,.,.
O=C(O)c1nc(-c2ccccc2)[nH]c1C(=O)O,-[13.5 µM],-[11.4 µM],-,.,.
COc1cccc(C(=O)Nc2ccc(Cl)c(-c3nc4ccccc4[nH]3)c2)c1,.,.,.,-,.
O=c1cnc2cnc(Oc3ccccc3)nc2n1Cc1ccc(F)cc1,?,-,-,.,.
COc1ccccc1CNC(=O)c1cnccn1,-,-,-,-,-
Cc1ccc(OCCCC(=O)NCc2ccco2)cc1,-,-,25.1µM,-,-
O=C(c1ccco1)N1CCN(Cc2nc(Cc3ccccc3)no2)CC1,22µM,.,.,.,.
Clc1ccc(CSc2ncnc3c2ncn3[C@@H]2CCCCO2)cc1,-[13.5 µM],-[11.4 µM],-,.,.
